The campaign covered roughly 330,000 compounds. About 2,800 (0.85%) were called active.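 How the source made its calls: active means mean inhibition across replicates of 60% or more, whatever share of single replicates reaches that level; inconclusive means some that reach 60%, reason not given; inactive means mean inhibition across replicates below 60%.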 The list comes from a sample in which actives are over-represented; it also holds similar structures and randomly drawn compounds.
Assay: MITF transcriptional activity suppression – cell-based, SK-MEL-5, single point, luciferase, primary screen (AID 488899)
Details: SK-MEL-5 TRPM1 promoter luciferase, 24 h; at 12.5 µM; stronger effect = higher value
For `CN(CC(=O)O)C(=O)c1ccccc1`, the inhibition was -4.07% (inactive). In the case of `CC(Oc1ccc(Br)cc1)C(=O)NC1CCCCCC1` (centres undefined), the inhibition is reported as -16.6% (inactive). For `Cc1c(Cl)c([N+](=O)[O-])nn1Cc1ccc(C(=O)N/N=C\c2cc(Cl)ccc2O)o1`, the inhibition was 65.8% (active). In the case of `O=C1/C(=C\c2ccc([N+](=O)[O-])cc2)CS(=O)(=O)C/C1=C/c1ccc([N+](=O)[O-])cc1`, the inhibition is reported as 106% (active). For `Cc1cc(C(=O)N/N=C/c2ccccn2)c2ccccc2n1`, the inhibition was -2.21% (inactive). For `COc1ccc(CNC(=O)C[C@H]2C[C@H](C(=O)N3CCOCC3)[C@@]3(CCC4CCCC4)c4[nH]c5ccc(Cl)cc5c4CCN3C2=O)cc1OC`, the inhibition was 72.7% (active). For `Cc1ccc(-c2csc(NC3OC(=O)c4ccccc43)n2)cc1` (centres undefined), the inhibition was 31.3% (inactive). For `CC1C(=O)N(Cc2ccccc2)c2ccccc2N1C(=O)c1ccccc1` (centres undefined), the inhibition was 8.87% (inactive). With `CCCN(CCC)S(=O)(=O)c1cc2c(cc1Br)CCN2C(=O)CC` the inhibition was 0.177% (inactive). With `CC(C(=O)NC1CCCC1)N1CCN(S(=O)(=O)c2ccccc2Cl)CC1` (centres undefined) the inhibition was -2.61% (inactive). In the case of `Cc1ccc(C(C[N+](=O)[O-])c2c(C)cc3ccccn23)cc1` (centres undefined), the inhibition is reported as 40.1% (inactive). In the case of `O=C(c1ccccc1)N1CCN(c2ccc([N+](=O)[O-])c(NCc3ccco3)c2)CC1`, the inhibition is reported as 5.6% (inactive). For `Nc1ncnc2c1cnn2C1CC(O)C(CO)O1` (centres undefined), the inhibition was -4.63% (inactive). For `Nc1ccc(-n2nncc2-c2ccco2)cc1`, the inhibition was -11.2% (inactive). For `CCOC(=O)N1CCN(C(=O)C2CCCN(c3ncnc4c3sc3cccc(F)c34)C2)CC1` (centres undefined), the inhibition was 28.8% (inactive). For `O=C(Nc1ccncc1)c1ccc(Cl)c([N+](=O)[O-])c1`, the inhibition was -0.779% (inactive). With `Cc1ccc2nc(-c3ccc(Br)cc3)cn2c1` the inhibition was 50.5% (inactive). In the case of `Clc1cccc(-c2nc(NCC3CCCO3)c3ccccc3n2)c1` (centres undefined), the inhibition is reported as -7.27% (inactive). With `COc1ccc2sc(N(CCCN(C)C)C(=O)c3ccc(S(=O)(=O)N(C)C4CCCCC4)cc3)nc2c1` the inhibition was 55.2% (inactive). In the case of `CC(C)(C)CC(C)(C)NCC(O)COCCOc1ccc(Br)cc1` (centres undefined), the inhibition is reported as 85.9% (active). For `COc1ccccc1-n1nnnc1S(=O)(=O)Cc1ccc(Cl)cc1`, the inhibition was 73.6% (active). For `COC(=O)C1CCN(CC(N)=O)CC1`, the inhibition was -7.19% (inactive). With `CCOC(=O)C1CCCN(C(=O)/C=C/c2ccc(OC)cc2)C1` (centres undefined) the inhibition was -11.1% (inactive). With `Cn1c(=O)n(C)c2cc(S(=O)(=O)N3CCCc4ccccc43)ccc21` the inhibition was 0.873% (inactive). With `O=C(COC(=O)c1cnccn1)Nc1ccc(Cl)cc1C(F)(F)F` the inhibition was 8.53% (inactive). For `COC(=O)c1ccc(NCc2cc(O)ccc2O)cc1`, the inhibition was -5.57% (inactive). For `CSCCC(NS(=O)(=O)c1ccc2c(c1)oc(=O)n2C)C(=O)NC1CCCc2ccccc21` (centres undefined), the inhibition was 4.17% (inactive). For `Cc1c(N=Nc2ccc(N(C)C)cc2)c(=O)n(-c2ccccc2)n1C`, the inhibition was -25.6% (inactive). For `Cc1ccc(C(=O)NC(=S)Nc2ccc3[nH]c(=O)[nH]c3c2)cc1C`, the inhibition was 3.06% (inactive). In the case of `CC(C)c1cc(C(=O)N/N=C/C(Br)=C/c2ccccc2)n[nH]1`, the inhibition is reported as 11.7% (inactive). With `CCOc1ccc(NC(=S)N2CCC(N(C)CC3CCCO3)CC2)cc1` (centres undefined) the inhibition was -2.52% (inactive). With `CCOC(=O)/C(=C\c1ccc([N+](=O)[O-])cc1)C(=O)c1cc(C(C)=O)c(Nc2ccccc2)s1` the inhibition was 100% (active). In the case of `COc1ccc(C(=O)NCC(c2ccco2)N2CCc3ccccc32)cc1OC` (centres undefined), the inhibition is reported as 5.95% (inactive). With `OC(COc1ccc(Br)cc1)CN1CCCC1` (centres undefined) the inhibition was -0.089% (inactive). With `NC(N)=Nc1nc(-c2ccccc2)c2cc(Cl)ccc2n1` the inhibition was 85.2% (active). In the case of `COc1ccc(Cc2n[nH]c(=S)n2NC(=O)Nc2ccc(C)cc2)cc1`, the inhibition is reported as -46.7% (inactive). For `COc1cccc(CNCCc2c[nH]c3ccccc23)c1OCc1ccccc1F`, the inhibition was 95.2% (active). For `Cc1cccc(/C(N)=N/OC(=O)c2ccccc2Cl)c1`, the inhibition was -7.17% (inactive). For `CCN(C(=O)COC(=O)c1c(NC(C)=O)sc(C)c1C)C1CCS(=O)(=O)C1` (centres undefined), the inhibition was 11% (inactive). For `O=C(NNC(=O)C1CCCC1)c1ccc(F)cc1`, the inhibition was 3.41% (inactive). With `COc1ccc(CS(=O)/C(Cl)=C(/Cl)C(=O)Nc2ccc(OC)nc2)cc1` (centres undefined) the inhibition was 99.4% (active). With `Cc1ccc(NC(=O)/C(=C/c2ccc([N+](=O)[O-])cc2)NC(=O)c2ccccc2)cc1` the inhibition was 8.59% (inactive). For `O=C(CC1Sc2ccccc2NC1=O)NNc1ccc(Cl)c(Cl)c1` (centres undefined), the inhibition was -0.562% (inactive). In the case of `CC(=O)Nc1ccc(Nc2cc(C)nc(Nc3ccc(NC(C)=O)cc3)n2)cc1`, the inhibition is reported as -5.88% (inactive). With `COc1cc(NC(=O)c2[nH]cnc2C(N)=O)cc(C(=O)Nc2cccc(C(F)(F)F)c2)c1` the inhibition was 89.9% (active). With `CC(C)(C)c1ccc(Oc2ccc(N)cc2)cc1` the inhibition was 91.7% (active). In the case of `CCOc1ccc(-n2cnc3c(=O)[nH]c(N)nc32)cc1`, the inhibition is reported as -21.7% (inactive). For `O=C(NC(Nc1nc2ccc([N+](=O)[O-])cc2s1)(C(F)(F)F)C(F)(F)F)c1ccccc1`, the inhibition was 70.9% (active). With `CN(C)CCNC(=O)c1ccc(Cl)c2cc3ccccc3nc12` the inhibition was 74.8% (active). For `CC(=O)/C(=N\Nc1ccc(Cl)cc1Cl)Sc1cccc2cccnc12`, the inhibition was 65.6% (active). With `O=C1[C@@H](c2ccccc2)[C@@H](c2ccccc2)N1c1cccnc1` the inhibition was -10.4% (inactive). In the case of `COc1cc([N+](=O)[O-])ccc1NC(=O)COC(=O)CCOc1ccc(C)cc1`, the inhibition is reported as 8.46% (inactive). With `C/C=N/N(c1ccccc1)c1ccccc1` the inhibition was 2.93% (inactive). For `Cc1ccc(CN(Cc2cccnc2)C(=S)Nc2cc(Cl)ccc2C)cc1`, the inhibition was 1.58% (inactive). In the case of `COc1ccccc1-c1nnc2n1N=C(c1ccc(OC(F)F)c(OCC3CC3)c1)CS2`, the inhibition is reported as -4.86% (inactive). With `Cc1cc(F)ccc1NC(=S)NCCc1ccccc1` the inhibition was 7.66% (inactive). With `COc1ccccc1-n1nnnc1SCC(=O)NC(=O)Cc1ccccc1` the inhibition was 2.76% (inactive). With `CC1(C)C(=O)C2(CCCCC2)C(=O)OC1c1cccs1` (centres undefined) the inhibition was 4.16% (inactive). With `COc1ccc(NC(=O)/C(Cl)=C(/Cl)S(=O)Cc2ccc(C)cc2)cn1` (centres undefined) the inhibition was 113% (active). For `CCc1ccc(OCC2c3cc(OC)c(OC)cc3CCN2C(C)=O)cc1` (centres undefined), the inhibition was -0.63% (inactive). With `O=C(CNCc1ccc(Cl)cc1)Nc1cccc(C(=O)O)c1` the inhibition was 2.1% (inactive). With `CC1=C(C(=O)OCc2ccccc2)C(c2ccc(C(F)(F)F)cc2)NC(=O)N1CCCCCC(=O)O` (centres undefined) the inhibition was -6.33% (inactive). For `CC(C)(C)OC(=O)NC(Cc1ccccc1)C(=O)NC(CSC1CCCCO1)C(=O)NN` (centres undefined), the inhibition was -5.98% (inactive). In the case of `COc1cc2c(cc1OC)CN(C(=O)c1cc(S(=O)(=O)N3CCCCC3)ccc1Cl)CC2`, the inhibition is reported as 10.9% (inactive). In the case of `O=[N+]([O-])c1ccc(C=NN=Cc2ccc([N+](=O)[O-])cc2)cc1`, the inhibition is reported as -1.22% (inactive). In the case of `CCOc1nc(NCCN2CCOCC2)nc(Nc2ccc(C)cc2)n1`, the inhibition is reported as -2.25% (inactive). For `Cc1ccc(S(=O)(=O)N(Cc2cccc([N+](=O)[O-])c2)C(=O)N2CCN(C)CC2)cc1`, the inhibition was 4.92% (inactive). For `CCCCN1CC(CO)Oc2cccc(F)c2S1(=O)=O` (centres undefined), the inhibition was 0.622% (inactive). In the case of `C/C(=N\OCC(=O)O)c1ccc(Cl)cc1`, the inhibition is reported as -2.61% (inactive). For `COc1ccc(S(=O)(=O)N2CCOCC2)cc1NC(=O)Cc1coc2cc(C)ccc12`, the inhibition was 5.65% (inactive). In the case of `O=C(CN1CCOc2ccccc21)N1CCC(Cc2ccccc2)CC1`, the inhibition is reported as 5.49% (inactive). For `COc1ccc2nc(N3C(=O)C(O)=C(C(=O)c4ccco4)C3c3ccco3)sc2c1` (centres undefined), the inhibition was 10.6% (inactive). For `O=C(CCl)Nc1cccc(CP(=O)(c2ccccc2)c2ccccc2)c1`, the inhibition was 5.96% (inactive). For `O=[N+]([O-])c1ccccc1/C=C/CN1CCC(O)CC1`, the inhibition was -6.15% (inactive). In the case of `Cc1csc(NC(=O)CSc2nnc(-c3cccnc3)o2)n1`, the inhibition is reported as -14.8% (inactive). With `O=C(O)CN1c2cccc3cccc(c23)S1(=O)=O` the inhibition was 13.3% (inactive). In the case of `CC(=O)Oc1ccc2c(c1)C(=O)c1ccccc1C2=O`, the inhibition is reported as -2.87% (inactive). For `CC1=NNC(=O)C1CCC(=O)N/N=C(\C)c1ccc(Cl)cc1` (centres undefined), the inhibition was 2.4% (inactive). In the case of `O=C(N/N=C\c1ccc(Br)cc1)c1ccc(Cn2cccn2)o1`, the inhibition is reported as -24.2% (inactive). With `COc1ccc(S(=O)(=O)/N=C2\C=C(NS(=O)(=O)c3ccccc3)C(=O)c3ccccc32)cc1` the inhibition was 12.7% (inactive). With `CCC1=Nc2cc(C(=O)NCCN3CCCC3)ccc2Sc2ccc(C)cc21` the inhibition was -15.3% (inactive). In the case of `C=CCn1c(C)cc(C2=NNC(=NCC)SC2)c1C`, the inhibition is reported as 98.4% (active). With `CC1CCN(C(=O)c2cccc(S(=O)(=O)N3CCCc4ccccc43)c2)CC1` the inhibition was 7.39% (inactive). For `Cc1ccc(OCC(=O)Nc2ccc(NC(=O)c3cccs3)cc2)c(C)c1`, the inhibition was 27.8% (inactive). With `CCCN(CCC)S(=O)(=O)c1ccc(C(=O)NNC(=O)c2cc(OC)c(OC)c(OC)c2)cc1` the inhibition was 4.09% (inactive). In the case of `CC[C@]12c3[nH]c4ccc(Cl)cc4c3CCN1C(=O)[C@@H](CC(=O)NCCCOC)C[C@@H]2C(=O)N1CCN(C(=O)c2ccco2)CC1`, the inhibition is reported as -7.5% (inactive). For `CNN/C(N=Cc1ccc([N+](=O)[O-])s1)=N\S(=O)(=O)c1cc(C)c(Cl)cc1SCc1ccccc1`, the inhibition was 24.1% (inactive). In the case of `O=C(NN=Cc1ccccc1O)NN=Cc1ccccc1O`, the inhibition is reported as 22.9% (inactive). With `Cc1cc(=O)oc2cc(OCC(=O)N3CCN(c4ccc(F)cc4)CC3)c(Cl)cc12` the inhibition was -0.292% (inactive).

— PubChem BioAssay AID488899 (Broad Institute, 2010)
